{"source": "PubChem BioAssay (EPA / NIEHS)", "note": "More than one record can exist for a structure, and the calls need not agree. Calls of active or inactive are those of the source. Rule for the calls: active = hit-call score of the fitted dose curve at least 0.9, where 1 is the maximum; inactive = score below 0.9.", "data": [{"read-out": "Transforming growth factor beta 1 (TGFb1), TGFB1 (gene 7040)", "assay": "BSK_KF3CT_TGFb1: BioMAP Diversity Plus: KF3CT Assay for Transforming growth factor beta 1 (TGFb1) Biomarker Activity (AID 2283072)", "settings": "primary human keratinocytes with fibroblasts; actives raise or lower the signal", "experimental": "BSK_KF3CT is a cell-based, multiplexed-readout assay that uses keratinocytes and foreskin fibroblasts, a human skin primary cell co-culture, with measurements taken at 24 hours after chemical dosing in a 96-well plate.BSK_KF3CT_TGFb1 is an assay component measured in the BSK_KF3CT assay. It measures TGF-b1 antibody related to regulation of gene expression using ELISA technology.Data from the assay component BSK_KF3CT_TGFb1 was analyzed into 1 assay endpoint. This assay endpoint, BSK_KF3CT_TGFb1, was analyzed with bidirectional fitting relative to DMSO as the negative control and baseline of activity. Using a type of binding reporter, gain or loss-of-signal activity can be used to understand changes in the signaling as they relate to the gene TGFB1. Furthermore, this assay endpoint can be referred to as a primary readout, because this assay has produced multiple assay endpoints where this one serves a signaling function. To generalize the intended target to other relatable targets, this assay endpoint is annotated to the growth factor intended target family, where the subfamily is transforming growth factor beta.\nThe levels of cell surface (or secreted, indicated by the prefix \"s\") biomarker endpoints were measured by ELISA. Overt cytotoxicity to cells in confluent adherent cultures (all systems other than the BT system) was assessed by measuring total protein levels using sulforhodamine B (SRB) staining in parallel cultures at the time of biomarker measurements, indicated as SRB endpoints. For proliferation assays for adherent cell types, individual cell types are cultured at sub-confluence and relative cell numbers quantified by SRB staining at time points optimized for each system (48 h: 3C and CASM3C systems; 72 h: BT and HDF3CGF systems; 96 h: SAg system). SRB was performed by staining cells with 0.1% SRB after fixation with 10% TCA and reading wells at 560 nm.Viability and proliferation of PBMC (T cells) was quantified by Alamar Blue reduction for the SAg and BT systems. For PBMC viability (referred to as PBMC Cytotoxicity within the assay endpoint names), cells were plated (75,000/well in a 96-well plate) and then chemical samples added for 1 h before addition of activators, SEB and TSST-1 (20 ng/mL final concentration each). Cells were incubated for 90 h. Then, Alamar Blue (20 uL/well) (Invitrogen, Cat DAL1100) was added for 6 h, and the plates were read with a fluorescence microplate reader at 546/580 nm (excitation/emission). For PBMC proliferation, cells were plated and activated as above but incubated for only 16 h prior to addition of Alamar Blue. Plates were read after 6 h.", "values": [{"molecule": "Cc1cc(C)nc(NC(=O)NS(=O)(=O)c2ccccc2C(=O)OC2COC2)n1", "outcome": "inactive"}, {"molecule": "[2H]C1([2H])[n+]2ccccc2-c2cccc[n+]2C1([2H])[2H]", "outcome": "inactive"}, {"molecule": "OCCOc1ccccc1", "outcome": "inactive"}, {"molecule": "O=C1c2ccccc2C(=O)N1SC(Cl)(Cl)Cl", "outcome": "inactive"}, {"molecule": "COP(=S)(OC)Oc1ccc([N+](=O)[O-])cc1", "outcome": "inactive"}, {"molecule": "O=C(O)CCCOc1ccc(Cl)cc1Cl", "outcome": "inactive"}, {"molecule": "CCN(CC)C(=O)SCc1ccc(Cl)cc1", "outcome": "inactive"}, {"molecule": "O=C(NC(=O)c1c(F)cccc1F)Nc1ccc(OC(F)(F)C(F)OC(F)(F)F)c(Cl)c1", "note": "(stereo not given)", "outcome": "inactive"}, {"molecule": "CC1(c2ccc(Oc3ccccc3)cc2)OC(=O)N(Nc2ccccc2)C1=O", "note": "(stereo not given)", "outcome": "inactive"}, {"molecule": "CNC(=O)Oc1ccccc1OC(C)C", "outcome": "inactive"}, {"molecule": "CCCN(CCC)c1c([N+](=O)[O-])cc(C(F)(F)F)cc1[N+](=O)[O-]", "outcome": "inactive"}, {"molecule": "CC(C)(C)C(O)/C(=C\\c1ccc(Cl)cc1Cl)n1cncn1", "note": "(stereo not given)", "outcome": "inactive"}, {"molecule": "CC(C)OC(=O)Nc1cccc(Cl)c1", "outcome": "inactive"}, {"molecule": "CCC(C)(NC(=O)c1cc(Cl)c(C)c(Cl)c1)C(=O)CCl", "note": "(stereo not given)", "AC50": "20 µM (active)"}, {"molecule": "CC1(C)C(C=C(Cl)Cl)C1C(=O)OC(C#N)c1ccc(F)c(Oc2ccccc2)c1", "note": "(stereo not given)", "outcome": "inactive"}, {"molecule": "CNC(=O)/C=C(\\C)OP(=O)(OC)OC", "outcome": "inactive"}, {"molecule": "CNC(=O)CSP(=S)(OC)OC", "outcome": "inactive"}, {"molecule": "CCc1ccc(C(=O)NN(C(=O)c2cc(C)cc(C)c2)C(C)(C)C)cc1", "outcome": "inactive"}, {"molecule": "CNC(=O)Oc1cccc(N=CN(C)C)c1", "outcome": "inactive"}, {"molecule": "CCC(C)Nc1c([N+](=O)[O-])cc(C(C)(C)C)cc1[N+](=O)[O-]", "note": "(stereo not given)", "outcome": "inactive"}, {"molecule": "COP(=S)(OC)Oc1ccc(SC)c(C)c1", "outcome": "inactive"}, {"molecule": "CCS(=O)(=O)c1cccnc1S(=O)(=O)NC(=O)Nc1nc(OC)cc(OC)n1", "outcome": "inactive"}, {"molecule": "CC[C@H](C)[C@H]1O[C@]2(C=C[C@@H]1C)C[C@@H]1C[C@@H](C/C=C(\\C)[C@@H](O[C@H]3C[C@H](OC)[C@@H](O[C@H]4C[C@H](OC)[C@@H](O)[C@H](C)O4)[C@H](C)O3)[C@@H](C)/C=C/C=C3\\CO[C@@H]4[C@H](O)C(C)=C[C@@H](C(=O)O1)[C@]34O)O2", "note": "(tested in a mixture with another compound)", "AC50": "31.7 µM (active)"}, {"molecule": "O=[N+]([O-])/N=C1\\NCCN1Cc1ccc(Cl)nc1", "outcome": "inactive"}, {"molecule": "CN1CSC(=S)N(C)C1", "outcome": "inactive"}, {"molecule": "ClC1C(Cl)C(Cl)C(Cl)C(Cl)C1Cl", "note": "(stereo not given)", "AC50": "20 µM (active)", "outcome": "inactive"}, {"molecule": "CCOc1nc(NC)nc(NC(=O)NS(=O)(=O)c2ccccc2C(=O)OC)n1", "outcome": "inactive"}, {"molecule": "O=S1OCC2C(CO1)C1(Cl)C(Cl)=C(Cl)C2(Cl)C1(Cl)Cl", "note": "(stereo not given)", "outcome": "inactive"}, {"molecule": "COC(=O)c1ccccc1S(=O)(=O)NC(=O)Nc1nc(C)nc(OC)n1", "outcome": "inactive"}, {"molecule": "Cc1[nH]c(=O)n(C(C)(C)C)c(=O)c1Cl", "outcome": "inactive"}, {"molecule": "CCC(C)(C)C(=O)OC1=C(c2ccc(Cl)cc2Cl)C(=O)OC12CCCCC2", "AC50": "31 µM (active)"}, {"molecule": "C#CCN1C(=O)COc2cc(F)c(N3C(=O)C4=C(CCCC4)C3=O)cc21", "outcome": "inactive"}, {"molecule": "O=C(O)C(F)(F)C(F)(F)C(F)(F)C(F)(F)C(F)(F)C(F)(F)C(F)(F)F", "outcome": "inactive"}, {"molecule": "O=C(O)COc1ccc(Cl)cc1Cl", "outcome": "inactive"}, {"molecule": "N#Cc1c(Cl)c(Cl)c(Cl)c(C#N)c1Cl", "AC50": "1.32 µM (active)"}, {"molecule": "N#CN", "outcome": "inactive"}, {"molecule": "C[C@H]1[C@H](c2ccc(Cl)cc2)SC(=O)N1C(=O)NC1CCCCC1", "outcome": "inactive"}, {"molecule": "COC(=O)c1ccccc1S(=O)(=O)NC(=O)N(C)c1nc(C)nc(OC)n1", "outcome": "inactive"}, {"molecule": "Clc1ccccc1-c1nnc(-c2ccccc2Cl)nn1", "outcome": "inactive"}]}]}
